Assay results: PubChem BioAssay (Tox21)
Where “and” joins values, the source holds several entries; their conditions need not be identical. Equal entries are not always repeated. Records with an inconclusive call do not appear. Calls of active or inactive are those of the source. Unless noted, calls follow the shape of the dose curve; as a rule, active = well fitted curve in the direction sought with a large enough effect in the repeat runs; inconclusive = weak or mixed curves; inactive = no such curve, though single readings can be large; an effect the other way counts as inactive or inconclusive.

Assay: qHTS assay to identify small molecule agonists of the estrogen related receptor (ERR) signaling pathway from Tox21 library (AID 1224849; calls by dose curve; also: nearly all actives have a fitted effect of over 15% in size)
Conditions: ERR reporter cell line, ONE-Glo luciferase, 18 h; at 42.5 µM (top of the series)
In short: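 ERR cells, 6 h pre-incubation 37 C/5% CO2; cpd in DMSO pinned; 18 h 37 C; ONE-Glo added, 30 min RT; luminescence read. Agonist mode, qHTS.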
% is scaled to controls: 0 for no effect and ±100 for the full control effect.

SMILES	activity change, positive = activation
CN1CCN2c3ccccc3Cc3ccccc3C2C1 (stereo not given)	-10.4% (inactive)
CCCCC(CC)CN1CN(CC(CC)CCCC)CC(C)(N)C1 (stereo not given)	-16.4% (inactive)
Cc1cc(C)c(/C=C2\C(=O)Nc3ccccc32)[nH]1	5.59% (inactive)
COC1=C(OC)C(=O)C(CCCCCCCCCCO)=C(C)C1=O	-46.7% (inactive)
CCCc1ccc(OCC(=O)N2CCN(C(=O)COc3ccc(CCC)cc3OC)CC2)c(OC)c1	-21.5% (inactive)
CCCCCCCCCCCCOCCOCCOCCOCCOCCOCCOCCOCCOCCO	-54.8% (inactive)
COc1c(C)c2c(c(O)c1C/C=C(\C)CCC(=O)OCCN1CCOCC1)C(=O)OC2	-23.6% (inactive)
O=C1CCc2ccc(OCCCCN3CCN(c4cccc(Cl)c4Cl)CC3)cc2N1	-56% (inactive)
COC(=O)C1=C(C)NC(C)=C(C(=O)OCCN2CCN(C(c3ccccc3)c3ccccc3)CC2)C1c1cccc([N+](=O)[O-])c1 (stereo not given)	-44.8% (inactive)
CC[N+](CC)(CC)CCOc1ccc(/C=C/c2ccccc2)cc1	-43% (inactive)
C#C[C@]1(OC(C)=O)CC[C@H]2[C@@H]3CCC4=C/C(=N/O)CC[C@@H]4[C@H]3CC[C@@]21CC	-41.4% (inactive)
CN(C)[C@@H](CCOc1cccc2ccccc12)c1ccccc1	-27.2% (inactive)
CCO[C@@H]1O[C@H](C(COCc2ccccc2)OCc2ccccc2)[C@H](OCc2ccccc2)[C@H]1O (stereo not given in full)	-48% (inactive)

Same assay, conditions: ERR reporter cell line, ONE-Glo luciferase, 18 h; at 92.4 µM (top of the series)

SMILES	activity change, positive = activation
CNc1ccc([N+](=O)[O-])cc1	0.163% (inactive)
Clc1ccnc(Cl)n1	-1.53% (inactive)
CC1(C)CCC[C@]2(C)[C@H]3CCO[C@]3(C)CC[C@@H]12	5.7% (inactive)
Sc1nc2ccccc2s1	0.0626% (inactive)
CCC(C)(CCC(C)C)C(=O)[O][Sn]([CH3])([CH3])[O]C(=O)C(C)(CC)CCC(C)C (stereo not given)	-20.9% (inactive)
Cc1cc(=O)oc2cc(O)cc(O)c12	-20.6% (inactive)
Nc1cc(Cl)c(O)c(Cl)c1	-4.45% (inactive)
Cc1cc(C(C)(C)C)c(O)c(C)c1Cn1c(=O)n(Cc2c(C)cc(C(C)(C)C)c(O)c2C)c(=O)n(Cc2c(C)cc(C(C)(C)C)c(O)c2C)c1=O	-29.1% (inactive)
CC1(C)[C@@H](O)CC[C@]2(C)[C@H]3C(=O)C=C4[C@@H]5C[C@@](C)(C(=O)O)CC[C@]5(C)CC[C@@]4(C)[C@]3(C)CC[C@@H]12	3.52% (inactive)

Assay: qHTS RealTime-Glo MT Cell Viability Assay in HepG2 cells - 24 hour (AID 1224867); also: nearly all actives have a fitted effect of over 50% in size; also: potency is read from the fitted curve at half-maximal effect
Conditions: RealTime-Glo luminescence; series mostly up to 76.8 µM; activity change, negative = cytotoxicity: at the top concentration
In short: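 HepG2 suspension premixed with RealTime-Glo reagents is plated at 600 cells per well and left 5 h at 37 C/5% CO2. Compounds in DMSO then go in, and bioluminescence reflecting viable cell number is recorded over 40 h.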

SMILES	activity change, negative = cytotoxicity	Potency
CN1CCN2c3ccccc3Cc3ccccc3C2C1 (stereo not given)	-12.7% [at 35.3 µM] (inactive)	
COc1cc2nc(N3CCN(C(=O)c4ccco4)CC3)nc(N)c2cc1OC	-23% [at 15.8 µM] (inactive)	
CNc1ccc([N+](=O)[O-])cc1	-8.92% (inactive)	
Clc1ccnc(Cl)n1	2.75% (inactive)	
CC1(C)CCC[C@]2(C)[C@H]3CCO[C@]3(C)CC[C@@H]12	-1.13% (inactive)	
CN1CCCCC1CCN1c2ccccc2Sc2ccc(S(C)=O)cc21 (stereo not given)	-0.815% [at 35.3 µM] (inactive)	
CCn1c2ccccc2c2cc([N+](=O)[O-])ccc21	-24.5% (inactive)	
O=C(O)O	3.08% [at 6.97 µM] (inactive)	
Cc1cc(C)c(/C=C2\C(=O)Nc3ccccc32)[nH]1	-14.5% [at 35.3 µM] (inactive)	
COC1=C(OC)C(=O)C(CCCCCCCCCCO)=C(C)C1=O	-21% [at 35.3 µM] (inactive)	
COc1c(C)c2c(c(O)c1C/C=C(\C)CCC(=O)OCCN1CCOCC1)C(=O)OC2	2.15% [at 35.3 µM] (inactive)	
Sc1nc2ccccc2s1	-2.35% (inactive)	
CCC(C)(CCC(C)C)C(=O)[O][Sn]([CH3])([CH3])[O]C(=O)C(C)(CC)CCC(C)C (stereo not given)	0.0979% (inactive)	
CCCCC/C=C\C/C=C\CCCCCCCC(=O)O		inactive
Cc1cc(=O)oc2cc(O)cc(O)c12	-4.07% (inactive)	
C=CCCC(=O)/C=C/C1C(C)=CCCC1(C)C (stereo not given)	-10.8% (inactive)	
CC(C)(C)c1csc(-c2cc3cc(OCc4ccccc4CC(=O)O)ccc3o2)n1	-26.3% (inactive)	
O=c1[nH]c2ccccc2n1CCCN1CCN(C(c2ccccc2)c2ccccc2)CC1		23.9 µM (active)
O=c1c(O)c(-c2ccc(O)cc2O)oc2cc(O)cc(O)c12	-0.888% (inactive)	
COC(=O)Nc1nc2ccc(C(=O)c3ccccc3)cc2[nH]1	-14.8% [at 35.3 µM] (inactive)	
CC1(C)[C@@H](O)CC[C@]2(C)[C@H]3C(=O)C=C4[C@@H]5C[C@@](C)(C(=O)O)CC[C@]5(C)CC[C@@]4(C)[C@]3(C)CC[C@@H]12	-1.16% (inactive)	
CCO[C@@H]1O[C@H](C(COCc2ccccc2)OCc2ccccc2)[C@H](OCc2ccccc2)[C@H]1O (stereo not given in full)	-24.6% [at 35.3 µM] (inactive)	

Assay: qHTS RealTime-Glo MT Cell Viability Assay in HEK293 cells - 32 hour (AID 1224868); also: nearly all actives have a fitted effect of over 50% in size; also: potency is read from the fitted curve at half-maximal effect; as to activity change, negative = cytotoxic: top concentration of the series differs between compounds
Conditions: RealTime-Glo luminescence; series mostly up to 76.8 µM; activity change, negative = cytotoxic: at the top concentration
In short: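 Reads taken at 0, 8, 16, 24, 32 and 40 h from the same wells. HEK293 cells (600/well) carried RealTime-Glo reagents from seeding, with compound added after a 5 h settle at 37 C.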

SMILES	activity change, negative = cytotoxic	Potency
CN1CCN2c3ccccc3Cc3ccccc3C2C1 (stereo not given)	-5.06% [at 35.3 µM] (inactive)	
CCCCCC/C=C\CCCCCCCC(=O)O	-0.986% (inactive)	
COc1cc2nc(N3CCN(C(=O)c4ccco4)CC3)nc(N)c2cc1OC	-17.7% [at 15.8 µM] (inactive)	
CNc1ccc([N+](=O)[O-])cc1	-11.7% (inactive)	
Clc1ccnc(Cl)n1	20.6% (inactive)	
CCCCC(CC)CN1CN(CC(CC)CCCC)CC(C)(N)C1 (stereo not given)		8.49 µM (active)
CC1(C)CCC[C@]2(C)[C@H]3CCO[C@]3(C)CC[C@@H]12	4.45% (inactive)	
O=C(O)O	0.187% [at 6.97 µM] (inactive)	
Cc1cc(C)c(/C=C2\C(=O)Nc3ccccc32)[nH]1	-11.7% [at 35.3 µM] (inactive)	
COC1=C(OC)C(=O)C(CCCCCCCCCCO)=C(C)C1=O		5.35 µM (active)
CCCc1ccc(OCC(=O)N2CCN(C(=O)COc3ccc(CCC)cc3OC)CC2)c(OC)c1		8.49 µM (active)
CCCCCCCCCCCCOCCOCCOCCOCCOCCOCCOCCOCCOCCO		5.35 µM (active)
COc1c(C)c2c(c(O)c1C/C=C(\C)CCC(=O)OCCN1CCOCC1)C(=O)OC2	-23.4% [at 35.3 µM] (inactive)	
O=C1CCc2ccc(OCCCCN3CCN(c4cccc(Cl)c4Cl)CC3)cc2N1		10.7 µM (active)
Sc1nc2ccccc2s1	4.75% (inactive)	
CN1CCN(Cc2cc(-c3ccc4[nH]c(=O)oc4c3)co2)[C@@H](c2ccc(F)cc2)C1		21.1 µM (active)
CCCCC/C=C\C/C=C\CCCCCCCC(=O)O		inactive
Cc1cc(=O)oc2cc(O)cc(O)c12	-10.4% (inactive)	
Oc1ccccc1O		39.4 µM (active) and 21.9 µM (active)
Cc1cc(C(C)(C)C)c(O)c(C)c1Cn1c(=O)n(Cc2c(C)cc(C(C)(C)C)c(O)c2C)c(=O)n(Cc2c(C)cc(C(C)(C)C)c(O)c2C)c1=O		21.9 µM (active)
C=CCCC(=O)/C=C/C1C(C)=CCCC1(C)C (stereo not given)	-12.1% (inactive)	
CC(C)(C)c1csc(-c2cc3cc(OCc4ccccc4CC(=O)O)ccc3o2)n1		38.9 µM (active)
O=c1[nH]c2ccccc2n1CCCN1CCN(C(c2ccccc2)c2ccccc2)CC1		12 µM (active)
O=c1c(O)c(-c2ccc(O)cc2O)oc2cc(O)cc(O)c12	1.07% (inactive)	
COC(=O)Nc1nc2ccc(C(=O)c3ccccc3)cc2[nH]1		0.848 µM (active)
CC1(C)[C@@H](O)CC[C@]2(C)[C@H]3C(=O)C=C4[C@@H]5C[C@@](C)(C(=O)O)CC[C@]5(C)CC[C@@]4(C)[C@]3(C)CC[C@@H]12	10.5% (inactive)	
